This note sets out measurements from PubChem BioAssay (Tox21).

Values without a mark were called inactive. Records with an inconclusive call do not appear. The source made the active and inactive calls. Unless noted, calls come from the whole dose curve; as a rule, active = well fitted curve in the direction sought with a large enough effect in the repeat runs; inconclusive = weak or mixed curves; inactive = no such curve, though single readings can be large; an effect the other way counts as inactive or inconclusive.

Experiment [1] in a line: Caspase-3/7 induction in HepG2 cells by small molecules, qHTS assay (AID 1346978). Note: nearly all actives have a fitted effect of over 15% in size. In outline:
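Wild-type HepG2 cells, 2,000/well, settled 5 hr at 37 C and 5% CO2, then compound-treated for 17 hr; caspase-3/7 activity read by luminescent Caspase-Glo 3/7 after 30 min at room temperature.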

The nature of experiment [2]: Caspase-3/7 induction in CHO-K1 cells by small molecules, qHTS cell viability counter screen (AID 1346979). Note: nearly all actives have a fitted effect of over 35% in size. Note: potency is the fitted concentration of half-maximal effect. An outline of the steps:
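CellTiter-Fluor viability check, qHTS format: wild-type CHO-K1, 16hr compound treatment, 1hr reagent incubation, fluorescence read.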

Experiment [3] in a line: Caspase-3/7 induction in CHO-K1 cells by small molecules, qHTS assay (AID 1346980). Note: nearly all actives have a fitted effect of over 15% in size. An outline of the steps:
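Wild-type CHO-K1 cells exposed to compounds for 17hr at 37 C, 5% CO2. Caspase-3/7 activity then measured by Caspase-Glo 3/7 luminescence after 30min at room temperature.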

The nature of experiment [4]: Caspase-3/7 induction in HepG2 cells by small molecules, qHTS cell viability counter screen (AID 1346981). Note: nearly all actives have a fitted effect of over 30% in size. Note: potency is the fitted concentration of half-maximal effect. An outline of the steps:
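The parent HepG2 line is plated at 2,000 cells per well and rested 5 hr before compound pinning from DMSO stocks. Following a 16-hr treatment at 37 C, a fluorogenic live-cell substrate (CellTiter-Fluor) reports viability after 1 hr.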

Experiment [5] addresses Nuclear receptor subfamily 1 group I member 2 (Homo sapiens) (UniProt O75469). Description: Human pregnane X receptor (PXR) small molecule agonists, qHTS assay (AID 1346982). Note: nearly all actives have a fitted effect of over 35% in size. Note: potency is the fitted concentration of half-maximal effect. An outline of the steps: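 After plating in 5% charcoal-stripped FBS and a 5 hr rest, PXR-Luc HepG2 cells received compounds in DMSO. Following 24 hr at 37 C, ONE-Glo was added and light output read.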

The target in experiment [6] is Acetylcholinesterase (Homo sapiens) (UniProt P22303). Description: Acetylcholinesterase (AChE) small molecule antagonists: colormetric cell-based qHTS assay (AID 1347395; calls by dose curve; note: nearly all actives have a fitted effect of over 30% in size; note: potency is the fitted concentration of half-maximal effect). In outline: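 AChE inhibition read colorimetrically via DTNB–thiocholine in SH-SY5Y cells. Compound 30 min, substrate 90 min, both 37 C.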
Sequence of Acetylcholinesterase (Homo sapiens) (P22303 whole entry, looked up): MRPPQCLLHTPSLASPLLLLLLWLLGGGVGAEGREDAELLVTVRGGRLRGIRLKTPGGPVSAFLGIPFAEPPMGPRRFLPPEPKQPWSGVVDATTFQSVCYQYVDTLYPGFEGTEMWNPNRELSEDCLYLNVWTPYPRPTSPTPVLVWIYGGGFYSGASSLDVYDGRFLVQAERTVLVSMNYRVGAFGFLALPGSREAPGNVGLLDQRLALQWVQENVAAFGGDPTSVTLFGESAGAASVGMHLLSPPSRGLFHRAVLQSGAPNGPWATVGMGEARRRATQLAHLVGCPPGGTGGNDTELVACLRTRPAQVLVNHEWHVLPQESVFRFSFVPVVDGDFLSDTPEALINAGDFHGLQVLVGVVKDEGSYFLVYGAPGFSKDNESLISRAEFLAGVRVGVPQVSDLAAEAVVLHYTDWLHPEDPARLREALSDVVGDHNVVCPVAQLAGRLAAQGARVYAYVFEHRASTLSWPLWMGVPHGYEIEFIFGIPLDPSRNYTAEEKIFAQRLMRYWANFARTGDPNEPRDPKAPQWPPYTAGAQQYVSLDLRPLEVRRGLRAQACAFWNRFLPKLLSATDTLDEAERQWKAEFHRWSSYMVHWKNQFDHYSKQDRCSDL
The target is the same in experiment [7]. Kind of experiment: Acetylcholinesterase (AChE) small molecule antagonists: enzyme-based qHTS assay (AID 1347397; calls by dose curve; note: nearly all actives have a fitted effect of over 55% in size). Conditions: Potency: AChE enzyme activity inhibition. In outline: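 In this quantitative HTS, compounds from the Tox21 10K collection were preincubated 30 min at ambient temperature with recombinant human AChE dispensed at 50 mU/mL. Hydrolysis of acetylthiocholine was then followed for 10 min by DTNB colour development.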

Experiment [8] shares this target. Description: Acetylcholinesterase (AChE) small molecule antagonists: fluorescence cell-based qHTS assay (AID 1347398; calls by dose curve; note: nearly all actives have a fitted effect of over 50% in size; note: potency is the fitted concentration of half-maximal effect). Conditions: Potency: AChE activity. In outline: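 Cells (SH-SY5Y) attached overnight, were dosed with compound or DMSO vehicle for 30 min at 37 C, and then incubated 40 min at room temperature with acetylthiocholine and Thiolite Green; green fluorescence indexed AChE activity.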

For experiment [9] the target is unchanged. Description: Acetylcholinesterase (AChE) small molecule antagonists: enzyme-based qHTS assay with human liver microsomes (AID 1347399; calls by dose curve; note: nearly all actives have a fitted effect of over 60% in size). Particulars: Potency: qHTS inhibition. An outline of the steps: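 Recombinant human AChE (50 mU/mL in the enzyme mix) and human liver microsomes (0.25 mg/mL final) were preincubated with compound and NADPH (0.25 mg/mL final) for 30 min at 37 C. Acetylthiocholine/DTNB was then added; thiocholine was read colorimetrically after 10 min at room temperature.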

In experiment [10] the target is Cytochrome P450 2D6 (Homo sapiens) (UniProt P10635). Description: Cytochrome P450 Family 2 Subfamily D Member 6 (CYP2D6) small molecule antagonists: luciferase reporter qHTS assay (AID 1671196). Note: nearly all actives have a fitted effect of over 50% in size. Note: potency is the fitted concentration of half-maximal effect. An outline of the steps:
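Quantitative HTS of Tox21 chemicals against CYP2D6 using a luminescent proluciferin substrate. After NADPH addition, 1 h room-temperature reaction; luminescence recorded 20 min post detection reagent.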

For experiment [11], the target named is Cytochrome P450 2C9 (Homo sapiens) (UniProt P11712). Description: Cytochrome P450 Family 2 Subfamily C Member 9 (CYP2C9) small molecule antagonists: luciferase reporter qHTS assay (AID 1671198). Note: nearly all actives have a fitted effect of over 50% in size. Note: potency is the fitted concentration of half-maximal effect. In outline:
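P450-Glo proluciferin substrate with CYP2C9 enzyme; 10 min RT preincubation, then NADPH regeneration 1 h at 37C; luciferin detection reagent 20 min RT, luminescence in relative luminescence units.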

Experiment [12] has as its target Cytochrome P450 1A2 (Homo sapiens) (UniProt P05177). Description: Cytochrome P450 Family 1 Subfamily A Member 2 (CYP1A2) small molecule antagonists: luciferase reporter qHTS assay (AID 1671199). Note: nearly all actives have a fitted effect of over 50% in size. Note: potency is the fitted concentration of half-maximal effect. In outline: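 Quantitative high-throughput format using the P450-Glo CYP1A2 system. Reaction initiated by NADPH regeneration solution, 1 h at room temperature, then stopped with detection reagent; luminescence measured 20 min later.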

Experiment [13] deals with Voltage-gated inwardly rectifying potassium channel KCNH2 (Homo sapiens) (UniProt Q12809). Kind of experiment: Human Ether-a-go-go-Related Gene (hERG) channel small molecule antagonists: fluorescence cell-based qHTS assay (AID 1671200). Note: nearly all actives have a fitted effect of over 50% in size. Note: potency is the fitted concentration of half-maximal effect. An outline of the steps: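 Kinetic two-minute fluorescence traces, sampled at 1 s, were collected following thallium stimulus of U2OS cells (1000 per well) that had been cultured overnight at 37 C and loaded with FluxOR II.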
Sequence of Voltage-gated inwardly rectifying potassium channel KCNH2 (Homo sapiens) (Q12809 whole entry, looked up): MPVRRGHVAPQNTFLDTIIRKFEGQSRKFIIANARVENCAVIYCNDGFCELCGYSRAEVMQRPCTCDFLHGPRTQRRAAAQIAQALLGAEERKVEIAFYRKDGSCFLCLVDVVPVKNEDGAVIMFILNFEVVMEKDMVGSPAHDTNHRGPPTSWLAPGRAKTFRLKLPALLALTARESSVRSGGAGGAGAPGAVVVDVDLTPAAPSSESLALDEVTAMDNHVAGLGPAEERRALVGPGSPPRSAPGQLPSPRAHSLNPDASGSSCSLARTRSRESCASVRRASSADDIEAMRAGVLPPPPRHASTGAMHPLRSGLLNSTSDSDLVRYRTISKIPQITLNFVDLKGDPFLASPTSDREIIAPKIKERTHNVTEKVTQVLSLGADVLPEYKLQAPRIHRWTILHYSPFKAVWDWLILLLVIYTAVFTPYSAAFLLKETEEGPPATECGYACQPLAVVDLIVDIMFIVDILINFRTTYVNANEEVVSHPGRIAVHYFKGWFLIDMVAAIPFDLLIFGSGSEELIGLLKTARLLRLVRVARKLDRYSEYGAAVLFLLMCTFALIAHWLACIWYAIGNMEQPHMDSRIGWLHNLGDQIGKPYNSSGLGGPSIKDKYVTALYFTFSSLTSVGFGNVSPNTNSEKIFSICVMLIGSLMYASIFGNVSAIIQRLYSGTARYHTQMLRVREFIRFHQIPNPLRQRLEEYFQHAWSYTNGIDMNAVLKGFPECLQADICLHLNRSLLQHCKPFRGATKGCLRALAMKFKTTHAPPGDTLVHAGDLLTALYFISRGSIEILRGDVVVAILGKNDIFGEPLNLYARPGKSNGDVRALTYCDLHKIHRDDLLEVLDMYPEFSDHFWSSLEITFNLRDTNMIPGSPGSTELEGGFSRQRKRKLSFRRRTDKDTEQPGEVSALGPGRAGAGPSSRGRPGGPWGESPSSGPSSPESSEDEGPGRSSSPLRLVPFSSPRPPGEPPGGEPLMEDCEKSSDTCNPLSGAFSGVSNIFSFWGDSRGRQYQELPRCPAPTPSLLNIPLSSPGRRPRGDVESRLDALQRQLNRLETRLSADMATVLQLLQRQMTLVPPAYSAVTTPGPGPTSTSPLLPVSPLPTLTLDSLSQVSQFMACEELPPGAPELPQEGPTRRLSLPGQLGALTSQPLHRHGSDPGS

For experiment [14], the target named is Cytochrome P450 3A4 (Homo sapiens) (UniProt P08684). Kind of experiment: Cytochrome P450 Family 3 Subfamily A Member 4 (CYP3A4) small molecule antagonists: luciferase reporter qHTS assay (AID 1671201). Note: nearly all actives have a fitted effect of over 50% in size. Note: potency is the fitted concentration of half-maximal effect. An outline of the steps:
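Proluciferin-to-luciferin conversion by CYP3A4, NADPH-regenerated, 1 h RT; luminescence read as RLU. Ketoconazole as control.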

Experiment [15] deals with Cytochrome P450 2C19 (Homo sapiens) (UniProt P33261). Kind of experiment: Cytochrome P450 Family 2 Subfamily C Member 19 (CYP2C19) small molecule antagonists: luciferase reporter qHTS assay (AID 1671197). Note: nearly all actives have a fitted effect of over 65% in size. Note: potency is the fitted concentration of half-maximal effect. An outline of the steps:
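Light output is proportional to CYP2C19 activity: proluciferin substrate is converted to luciferin, then detected by a luciferin detection reagent that also stops the 1 h, 37C NADPH-driven reaction. Ketoconazole serves as positive control.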

Sequence of Cytochrome P450 2C9 (Homo sapiens) (P11712 whole entry, looked up): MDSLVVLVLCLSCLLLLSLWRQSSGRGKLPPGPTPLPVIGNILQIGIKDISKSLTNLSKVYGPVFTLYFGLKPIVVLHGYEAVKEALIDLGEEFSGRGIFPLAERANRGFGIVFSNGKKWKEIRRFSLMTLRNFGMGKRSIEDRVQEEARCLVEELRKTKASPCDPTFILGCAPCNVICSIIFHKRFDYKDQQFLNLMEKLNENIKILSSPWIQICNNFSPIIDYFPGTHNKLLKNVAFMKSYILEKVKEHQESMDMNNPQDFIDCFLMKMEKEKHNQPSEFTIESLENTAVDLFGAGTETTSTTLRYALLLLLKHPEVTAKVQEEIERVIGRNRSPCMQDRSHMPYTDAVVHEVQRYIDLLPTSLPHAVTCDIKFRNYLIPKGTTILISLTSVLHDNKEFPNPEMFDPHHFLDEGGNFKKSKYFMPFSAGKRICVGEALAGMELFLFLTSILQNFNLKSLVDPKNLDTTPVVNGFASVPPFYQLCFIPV
Sequence of Nuclear receptor subfamily 1 group I member 2 (Homo sapiens) (O75469 whole entry, looked up): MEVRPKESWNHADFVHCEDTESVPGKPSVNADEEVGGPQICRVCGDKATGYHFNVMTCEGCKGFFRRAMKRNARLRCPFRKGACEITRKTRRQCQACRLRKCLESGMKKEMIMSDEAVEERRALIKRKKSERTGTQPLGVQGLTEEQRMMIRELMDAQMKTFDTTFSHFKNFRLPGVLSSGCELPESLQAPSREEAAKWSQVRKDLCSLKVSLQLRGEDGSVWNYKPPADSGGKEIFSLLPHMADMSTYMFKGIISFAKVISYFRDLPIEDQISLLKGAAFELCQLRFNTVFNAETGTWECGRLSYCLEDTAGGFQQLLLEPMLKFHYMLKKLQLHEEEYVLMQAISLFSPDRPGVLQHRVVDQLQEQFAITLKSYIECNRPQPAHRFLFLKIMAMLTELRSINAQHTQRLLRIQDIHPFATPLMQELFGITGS
Sequence of Cytochrome P450 3A4 (Homo sapiens) (P08684 whole entry, looked up): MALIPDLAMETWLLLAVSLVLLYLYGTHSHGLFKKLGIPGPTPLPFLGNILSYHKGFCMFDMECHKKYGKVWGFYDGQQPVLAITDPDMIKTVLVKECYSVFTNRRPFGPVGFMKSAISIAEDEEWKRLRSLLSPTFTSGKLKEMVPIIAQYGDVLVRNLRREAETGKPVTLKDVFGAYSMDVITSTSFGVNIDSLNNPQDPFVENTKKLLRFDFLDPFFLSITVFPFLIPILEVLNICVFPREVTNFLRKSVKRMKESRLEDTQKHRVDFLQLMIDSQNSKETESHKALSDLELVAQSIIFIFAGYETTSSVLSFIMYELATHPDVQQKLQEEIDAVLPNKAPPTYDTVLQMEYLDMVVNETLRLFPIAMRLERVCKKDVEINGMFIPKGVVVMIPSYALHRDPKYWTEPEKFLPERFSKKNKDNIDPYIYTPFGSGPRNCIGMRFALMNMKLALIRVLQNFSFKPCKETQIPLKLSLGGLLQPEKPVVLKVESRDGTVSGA
Sequence of Cytochrome P450 1A2 (Homo sapiens) (P05177 whole entry, looked up): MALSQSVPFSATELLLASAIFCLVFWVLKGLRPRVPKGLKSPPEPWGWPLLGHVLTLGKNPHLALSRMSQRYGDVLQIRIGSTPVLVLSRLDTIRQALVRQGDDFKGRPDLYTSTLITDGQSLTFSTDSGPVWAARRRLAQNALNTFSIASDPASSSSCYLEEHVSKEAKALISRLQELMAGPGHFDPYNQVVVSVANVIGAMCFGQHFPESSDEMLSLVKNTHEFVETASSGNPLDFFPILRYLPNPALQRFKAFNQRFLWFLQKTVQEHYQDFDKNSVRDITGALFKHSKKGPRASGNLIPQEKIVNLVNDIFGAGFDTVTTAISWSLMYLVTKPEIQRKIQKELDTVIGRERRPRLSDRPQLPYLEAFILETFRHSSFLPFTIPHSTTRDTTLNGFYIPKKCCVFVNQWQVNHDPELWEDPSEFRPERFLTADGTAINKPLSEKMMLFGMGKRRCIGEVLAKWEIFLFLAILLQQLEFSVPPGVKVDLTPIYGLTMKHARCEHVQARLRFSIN
Sequence of Cytochrome P450 2C19 (Homo sapiens) (P33261 whole entry, looked up): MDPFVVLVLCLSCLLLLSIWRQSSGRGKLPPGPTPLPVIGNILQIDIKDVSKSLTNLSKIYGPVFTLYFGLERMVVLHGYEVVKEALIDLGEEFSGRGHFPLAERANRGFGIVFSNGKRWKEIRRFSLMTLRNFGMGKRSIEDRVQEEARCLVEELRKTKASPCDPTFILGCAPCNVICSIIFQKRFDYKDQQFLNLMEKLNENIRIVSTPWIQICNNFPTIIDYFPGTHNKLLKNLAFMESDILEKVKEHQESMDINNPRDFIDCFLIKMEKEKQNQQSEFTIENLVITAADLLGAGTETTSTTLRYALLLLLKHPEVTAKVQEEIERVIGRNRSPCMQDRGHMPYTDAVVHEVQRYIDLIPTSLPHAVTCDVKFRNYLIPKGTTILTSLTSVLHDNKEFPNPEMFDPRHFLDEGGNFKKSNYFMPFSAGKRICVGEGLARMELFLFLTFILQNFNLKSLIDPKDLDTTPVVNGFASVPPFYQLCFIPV
Sequence of Cytochrome P450 2D6 (Homo sapiens) (P10635 whole entry, looked up): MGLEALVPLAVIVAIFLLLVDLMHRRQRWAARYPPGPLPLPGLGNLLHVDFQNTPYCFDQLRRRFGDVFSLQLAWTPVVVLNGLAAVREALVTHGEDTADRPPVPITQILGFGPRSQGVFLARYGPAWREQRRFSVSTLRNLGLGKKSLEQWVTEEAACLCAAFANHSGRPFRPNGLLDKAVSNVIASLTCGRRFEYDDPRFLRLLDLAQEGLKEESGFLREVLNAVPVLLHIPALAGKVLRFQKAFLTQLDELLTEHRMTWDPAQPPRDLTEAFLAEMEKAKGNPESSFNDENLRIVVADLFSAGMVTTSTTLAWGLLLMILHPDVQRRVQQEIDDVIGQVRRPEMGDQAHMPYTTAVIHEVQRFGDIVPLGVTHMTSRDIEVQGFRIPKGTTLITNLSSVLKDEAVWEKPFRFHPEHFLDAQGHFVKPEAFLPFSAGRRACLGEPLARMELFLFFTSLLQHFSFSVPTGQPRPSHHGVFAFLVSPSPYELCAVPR

`CSC(C)(C)/C=N/O`: the Potency entry in experiment [1], in [2], in [3], in experiment [4], in experiment [5] and in experiment [6] was “inactive” in each case. Also, the Potency result in [7], in experiment [8], in [9], in experiment [10], in [11] and in experiment [12] was “inactive” each time. In addition, the Potency entry in experiment [13] and in experiment [14] was “inactive” throughout.
`Cc1nn(-c2cc(NS(C)(=O)=O)c(Cl)cc2Cl)c(=O)n1C(F)F`: the Potency entry in experiment [1], in experiment [2], in experiment [3], in experiment [4], in experiment [5] and in experiment [6] was “inactive” each time. Further, the Potency result in [7], in experiment [8], in experiment [9], in experiment [10], in experiment [13] and in [14] was “inactive” throughout. In addition, the Potency in experiment [11] was 39.9 µM (active).
Take `CC[N+]1(CC)CCC(OC(=O)C(O)(c2ccccc2)c2ccccc2)C1` (stereo unspecified): the Potency entry in experiment [1], in experiment [2], in experiment [3], in experiment [4], in experiment [5] and in [6] was “inactive” throughout. Further, the Potency entry in experiment [7], in experiment [8], in experiment [9], in experiment [11], in experiment [13] and in experiment [14] was “inactive” in each case. The Potency in experiment [10] is 8.71 µM (active).
With `O=P(Cl)(Cl)Cl`, the Potency entry in experiment [1], in [2], in experiment [3], in experiment [4], in [5] and in experiment [6] was “inactive” each time. Also, the Potency result in experiment [7], in experiment [8], in [9], in experiment [10], in experiment [11] and in experiment [13] was “inactive” each time. In experiment [14], the Potency entry is “inactive”.
For the compound `Cc1cccc(Cc2cnc[nH]2)c1C`, the Potency result in experiment [1], in experiment [2], in [3], in experiment [4], in [5] and in experiment [6] was “inactive” each time. Moreover, the Potency entry in experiment [7], in experiment [9] and in [13] was “inactive” each time. The Potency is 2.45 µM (active) in experiment [10], 2.19 µM (active) in experiment [15], 0.347 µM (active) in experiment [11] and 0.911 µM (active) in [12].
As for `COc1ccc2c(c1OC)C(=O)O[C@@H]2[C@H]1c2cc3c(cc2CCN1C)OCO3`, the Potency result in experiment [1], in experiment [3], in experiment [6], in experiment [7], in [8] and in experiment [9] was “inactive” throughout. The Potency in experiment [2] is 21.5 µM (active); in experiment [4], 17.1 µM (active); in [5], 30.3 µM (active); in [10], 35.2 µM (active); in [11] it was 5.58 µM (active); in experiment [13] it was 21.7 µM (active).
For the compound `CN=C=O`, the Potency result in experiment [1], in experiment [2], in [3], in experiment [4], in [5] and in [6] was “inactive” throughout. The Potency entry in experiment [7], in experiment [8], in [9], in experiment [15], in experiment [11] and in experiment [13] was “inactive” each time. Besides, in [14], the Potency entry was “inactive”. In [12], the Potency was 36.1 µM (active).
Consider `CNC(=O)/C=C(\C)OP(=O)(OC)OC`, for which the Potency result in [1], in experiment [2], in experiment [3], in experiment [4], in [5] and in [9] was “inactive” throughout. The Potency entry in experiment [10], in [15], in experiment [11], in experiment [13] and in experiment [14] was “inactive” in each case. Moreover, the results for the Potency in experiment [6] and in experiment [8] were 39.9 µM (active) and 31.7 µM (active), respectively.
Take `N#Cc1sc2c(=O)c3ccccc3c(=O)c=2sc1C#N`: the Potency result in [1], in [3], in experiment [7] and in experiment [9] was “inactive” throughout. Further, the Potency in [2] was 21.7 µM (active); in [4], 21.7 µM (active); in experiment [5], 2.73 µM (active); in experiment [6], 44.8 µM (active); in experiment [8] it was 63.3 µM (active); in [15] it was 3.99 µM (active). Also, the Potency was 3.17 µM (active) in experiment [11], 21.9 µM (active) in [13] and 17.8 µM (active) in experiment [14].
With `CCCCCON=O`, the Potency entry in experiment [1], in [2], in experiment [3], in [4], in experiment [5] and in experiment [6] was “inactive” throughout. In addition, the Potency entry in experiment [8], in experiment [9], in [10], in experiment [15], in [11] and in experiment [12] was “inactive” each time. For the same compound, the Potency result in [13] and in experiment [14] was “inactive” in each case.
Turning to `Oc1cccc(Cl)c1Cl`, the Potency result in experiment [1], in [2], in [3], in experiment [4], in [5] and in experiment [6] was “inactive” in each case. Also, the Potency result in experiment [7], in [8], in experiment [9], in experiment [11], in [13] and in [14] was “inactive” throughout. Further, the results for the Potency in experiment [15] and in experiment [12] were 80 µM (active) and 35.7 µM (active), respectively.
In the case of `Cc1c([N+](=O)[O-])cc2c(c1[N+](=O)[O-])C(C)(C)CC2(C)C`, the Potency result in experiment [1], in experiment [2], in experiment [3], in experiment [4], in experiment [6] and in [7] was “inactive” throughout. Moreover, the Potency entry in experiment [8], in [9], in experiment [10] and in experiment [14] was “inactive” in each case. Further, the results for the Potency in experiment [5] and in experiment [12] were 54.5 µM (active) and 8.94 µM (active), respectively.
As to `Clc1cc(Cl)c(-c2cc(Cl)c(Cl)cc2Cl)cc1Cl`, the Potency entry in experiment [1], in experiment [2], in experiment [3], in [4], in experiment [5] and in experiment [6] was “inactive” each time. Also, the Potency entry in experiment [7], in experiment [8], in experiment [9], in experiment [10], in [11] and in experiment [13] was “inactive” throughout. Further, in experiment [14], the Potency result was “inactive”.
